For 15 compounds, composite z-score and z-score results are on record in PubChem BioAssay.

The test system of assay [1] is Plasmodium falciparum Sir2 (PF13_0152, Sir2A). Description: pfSir2 binders on small-molecule microarrays, primary screen, biochemical, small-molecule microarray, 635 nm fluorescence (AID 1098).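 Also: score merges spot fluorescence intensity with its signal-to-noise ratio.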 The settings on record: small-molecule microarray binding, fluorescence 635 nm; higher = more signal.
Assay [2] is described as follows: small-molecule microarray binders of probe aDKK1, primary screen, biochemical, biotinylated probe, 635/667 nm fluorescence (AID 1099).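 Also: score merges 667nm spot fluorescence with signal to noise across triplicate slides; reference of the scale not given here.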 The conditions noted are these: higher = more signal.
A short description of assay [3]: small-molecule microarray binders of probe aCHRDL2, primary screen, biochemical, biotinylated probe, 635/667 nm fluorescence (AID 1100). The conditions noted are these: higher = more signal.
Assay [4] can be described thus: splicing luciferase reporter signal modulators, primary screen, spliceosome inhibition project, cell-based, HEK293, splice +/- reporter (AID 1101).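 Also: HEK293 cells carrying a splicing-competent luciferase reporter gene; test concentration not given here.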 The settings on record: luminescence, 24 h, higher = more signal, called active from +8 up or from −8 down.
Assay [5] concerns the target Fibroblast growth factor 10 (Homo sapiens) (UniProt O15520). Description: FGF10 binders on small-molecule microarrays, primary screen, biochemical, small-molecule microarray, 635 nm fluorescence (AID 1102). The settings on record: FGF10 binding, fluorescence 635 nm, higher = more signal.
Assay [6] concerns glycogen synthase kinase-3 (GSK3A per assay name; protocol says GSK3B). As to the kind of experiment: GSK3 binders on small-molecule microarrays, primary screen, biochemical, small-molecule microarray, 635 nm fluorescence, GSK3A (AID 1103). Also: the record names both GSK3A and GSK3B. The conditions noted are these: small-molecule microarray binding, fluorescence 635 nm; higher = more signal.
Assay [7] concerns the target Epidermal growth factor receptor (Homo sapiens) (UniProt P00533). Description: EGFR binders on small-molecule microarrays, primary screen, biochemical, small-molecule microarray, 635 nm fluorescence (AID 1104).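 Also: score merges 667 nm emission intensity with spot signal to noise over triplicate slides.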 The settings on record: EGFR binding, higher = more signal.
Assay [8] concerns the target Follistatin-related protein 3 (Homo sapiens) (UniProt O95633). As to the kind of experiment: FSTL3 binders on small-molecule microarrays, primary screen, biochemical, small-molecule microarray, 635 nm fluorescence (AID 1105).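 Also: score merges emission near 667 nm and signal to noise per printed spot across three slides.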 The conditions noted are these: FSTL3 binding, higher = more signal.
For assay [9], the target named is Dickkopf-related protein 1 (Homo sapiens) (UniProt O94907). As to the kind of experiment: DKK1 binders on small-molecule microarrays, primary screen, biochemical, small-molecule microarray, 635 nm fluorescence scan (AID 1106).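 Also: score merges emission near 667 nm with signal to noise over three replicate slides.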 The conditions noted are these: DKK1 binding, higher = more signal.
Assay [10] deals with Inhibin beta A chain (activin A). Description: INHBA (activin A) binders on microarrays, primary screen, biochemical, small-molecule microarray, 635 nm fluorescence scan (AID 1107).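 Also: mouse activin A protein probed at 4.33 µg/mL on printed slides; score merges bound-protein fluorescence near 667 nm with spot signal-to-noise.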 The settings on record: small-molecule microarray binding, higher = more signal.

Active and inactive are the calls of the source.

Chain of Epidermal growth factor receptor (Homo sapiens) (P00533 whole entry, looked up): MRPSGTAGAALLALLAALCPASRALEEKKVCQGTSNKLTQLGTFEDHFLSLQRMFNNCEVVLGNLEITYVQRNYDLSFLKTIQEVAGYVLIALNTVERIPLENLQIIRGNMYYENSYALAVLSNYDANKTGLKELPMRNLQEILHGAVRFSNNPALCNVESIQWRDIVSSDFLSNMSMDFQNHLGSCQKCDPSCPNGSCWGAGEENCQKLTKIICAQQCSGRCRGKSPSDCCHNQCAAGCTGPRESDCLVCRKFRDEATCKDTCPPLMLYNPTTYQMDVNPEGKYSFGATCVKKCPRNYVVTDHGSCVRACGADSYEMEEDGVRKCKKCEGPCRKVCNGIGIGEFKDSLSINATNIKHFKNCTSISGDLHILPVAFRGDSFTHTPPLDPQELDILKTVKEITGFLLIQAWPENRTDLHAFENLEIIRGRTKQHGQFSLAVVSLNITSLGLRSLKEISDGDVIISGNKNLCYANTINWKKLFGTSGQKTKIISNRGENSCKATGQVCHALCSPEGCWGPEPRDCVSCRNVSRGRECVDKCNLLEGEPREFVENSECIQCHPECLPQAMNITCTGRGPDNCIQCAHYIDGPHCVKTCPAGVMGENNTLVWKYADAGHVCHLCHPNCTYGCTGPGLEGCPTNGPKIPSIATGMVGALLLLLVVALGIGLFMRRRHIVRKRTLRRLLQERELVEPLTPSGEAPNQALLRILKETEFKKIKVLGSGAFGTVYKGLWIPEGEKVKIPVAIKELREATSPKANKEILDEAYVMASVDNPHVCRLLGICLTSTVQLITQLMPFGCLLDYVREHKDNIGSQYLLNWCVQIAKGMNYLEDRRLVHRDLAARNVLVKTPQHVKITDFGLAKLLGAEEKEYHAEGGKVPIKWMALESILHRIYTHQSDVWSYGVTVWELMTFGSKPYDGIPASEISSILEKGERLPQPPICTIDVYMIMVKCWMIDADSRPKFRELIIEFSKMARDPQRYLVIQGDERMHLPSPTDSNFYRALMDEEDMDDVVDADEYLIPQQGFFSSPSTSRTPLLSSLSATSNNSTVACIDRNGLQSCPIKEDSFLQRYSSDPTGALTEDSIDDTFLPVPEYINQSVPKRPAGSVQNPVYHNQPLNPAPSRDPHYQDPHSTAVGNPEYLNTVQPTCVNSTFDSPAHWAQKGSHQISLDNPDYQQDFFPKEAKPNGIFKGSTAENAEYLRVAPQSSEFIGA
Chain of Dickkopf-related protein 1 (Homo sapiens) (O94907 whole entry, looked up): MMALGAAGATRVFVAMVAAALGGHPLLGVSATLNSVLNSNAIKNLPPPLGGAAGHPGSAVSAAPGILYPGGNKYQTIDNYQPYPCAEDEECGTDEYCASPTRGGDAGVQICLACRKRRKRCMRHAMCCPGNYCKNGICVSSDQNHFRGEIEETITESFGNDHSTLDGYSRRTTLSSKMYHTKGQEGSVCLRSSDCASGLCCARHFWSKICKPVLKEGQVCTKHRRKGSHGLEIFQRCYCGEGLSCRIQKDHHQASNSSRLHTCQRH
Chain of Fibroblast growth factor 10 (Homo sapiens) (O15520 whole entry, looked up): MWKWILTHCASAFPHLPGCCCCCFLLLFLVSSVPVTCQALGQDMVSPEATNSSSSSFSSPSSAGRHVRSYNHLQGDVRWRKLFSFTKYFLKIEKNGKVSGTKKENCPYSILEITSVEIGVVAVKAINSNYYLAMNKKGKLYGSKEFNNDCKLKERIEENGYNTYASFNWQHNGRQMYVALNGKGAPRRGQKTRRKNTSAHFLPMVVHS
Chain of Follistatin-related protein 3 (Homo sapiens) (O95633 whole entry, looked up): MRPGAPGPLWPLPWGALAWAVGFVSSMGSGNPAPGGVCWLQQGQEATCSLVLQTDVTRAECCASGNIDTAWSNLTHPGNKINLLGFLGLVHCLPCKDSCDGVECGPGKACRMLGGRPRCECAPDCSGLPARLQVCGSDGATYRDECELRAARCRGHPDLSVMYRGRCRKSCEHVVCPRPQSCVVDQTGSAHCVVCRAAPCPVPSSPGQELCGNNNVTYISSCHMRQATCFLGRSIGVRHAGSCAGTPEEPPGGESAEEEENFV

Consider `COC(=O)[C@@]1(Cc2ccc(F)cc2)[C@H]2c3cc(C(=O)N(C)C)n(Cc4ccc(OC(F)(F)F)cc4)c3C[C@H]2CN1C(=O)c1ccccc1`, for which the composite z-score in assay [1] was 0.19; in [2], -0.0448; in assay [3], 0.183; in assay [5], 0.251; in [6], 0.22; in assay [7], 0.18. Moreover, the composite z-score was 0.298 in [8], 0.0583 in assay [9] and 0.401 in assay [10]. In addition, in [4], the z-score is 1.32 (inactive).

On to `CCCC[C@@H]1C[C@H]1[C@@H](NC(=O)c1cccs1)c1ccccc1C(F)(F)F`, for which the composite z-score in assay [1] is 0.67; in assay [2], 0.445; in assay [3], 0.49; in [5], -0.0251; in [6], 1.23; in assay [7], -0.531. For the same compound, the composite z-score is -0.697 in assay [8], -0.291 in assay [9] and 0.978 in [10]. Moreover, in assay [4], the z-score is -0.701 (inactive).

In the case of `N[C@@H](Cc1ccccc1)C(=O)NCc1cn(Cc2ccccc2)nn1`, the composite z-score is -0.522 in assay [1]; 0.0195 in assay [2]; -0.283 in assay [3]; 0.735 in assay [5]; 0.179 in [6]; 0.113 in [7]. The composite z-score in assay [8] was 0.594; in assay [9], 0.545; in assay [10] it was 0.85. The z-score in [4] was 0.0702 (inactive).

With `CC1CC/C=C\[C@H]2OC34C=CCN(C(C)C)C(=O)[C@H]3N(CCO)C(=O)[C@@H]4C2C(=O)O1` (stereo not given in full), the composite z-score in [1] was 0.501; in assay [2], -0.163; in [3], 0.701; in assay [5], -0.309; in assay [6], -0.979; in assay [7] it was -1.29. In addition, the composite z-score in assay [8] is -1.28; in [9] it was -1.28; in assay [10], -0.372. For the same compound, in [4], the z-score was 0.459 (inactive).

As for `CC(=O)NCCCC[C@@H]1NC(=O)[C@@H]2C[C@H](C(=O)NCCCCCN)[C@H](c3ccc(O)cc3)N2C1=O`, the composite z-score in [1] was determined as 1.49; in assay [2], 1.07; in [3], 0.656; in assay [5] it was 1.23; in [6], 1.28; in [7], 0.662. The composite z-score in assay [8] amounted to 1.02; in [9] it was 1.33; in assay [10], 1.26. Also, the z-score in [4] is 0.194 (inactive).

Take `C=CCC(OC(C)=O)[C@@H]1[C@@H](N(Cc2ccc(-c3ccccc3)cc2)C(=O)c2ccc(-c3ccccc3)cc2)c2cc(OCCCO)ccc2N1C(=O)c1ccc2ccccc2c1` (stereo not given in full): the composite z-score is -0.519 in assay [1]; -0.302 in assay [2]; 0.306 in [3]; -0.015 in [5]; -0.0147 in assay [6]; -0.175 in assay [7]. The composite z-score is 0.453 in [8], 0.0004 in assay [9] and 0.82 in [10]. For the same compound, the z-score in assay [4] was -1.22 (inactive).

As to `C=CCNC(=O)[C@@H]1[C@H]2C(=O)O[C@H](c3ccccc3)[C@H](c3ccccc3)N2[C@H](c2ccccc2OCCO)[C@@]12C(=O)Nc1ccc(C#CCC(C(=O)OC)C(=O)OC)cc12`, the composite z-score in [1] was 1.66; in assay [2], -0.319; in assay [3], -0.604; in assay [5] it was 0.395; in assay [6], 1.03; in assay [7] it was -0.114. The figures for the composite z-score in assay [8], in [9] and in [10] were 0.276, 0.0965 and 0.482, respectively. For the same compound, the z-score in assay [4] was -3.31 (inactive).

`CCOC(=O)C[C@H]1[C@H](OC(=O)c2ccc(-c3ccccc3)cc2)[C@@H](NC(=O)CC(C)C)c2cc(OCCCO)ccc2N1C(=O)c1ccc2ccccc2n1`: the composite z-score in assay [1] was 0.988; in assay [2] it was -0.239; in assay [3] it was -0.39; in [5], 0.636; in [6], 0.0685; in assay [7], 0.239. Also, the composite z-score in [8] came to 0.47; in assay [9], 0.273; in assay [10] it was 0.0746. Moreover, the z-score in [4] was -0.725 (inactive).

Take `CN(C)CCCCCCNC(=O)[C@@H]1C[C@@H]2C(=O)N3CCC[C@H]3C(=O)N2[C@@H]1c1cccc(OCCO)c1`: the composite z-score was 1.35 in assay [1]; -0.0718 in assay [2]; 0.481 in [3]; 0.92 in assay [5]; 1.33 in [6]; 1.11 in [7]. The values for the composite z-score in [8], in assay [9] and in [10] were 1.49, 1.81 and 0.749, respectively. Moreover, the z-score in [4] is 0.134 (inactive).

In the case of `CCCNC(=O)[C@@H]1c2ccccc2C(=O)N(Cc2ccc(OC(F)(F)F)cc2)[C@H]1c1ccc(CO)cc1`, the composite z-score is 1.3 in [1]; 0.53 in assay [2]; 0.653 in assay [3]; 0.402 in [5]; 0.284 in assay [6]; -0.0259 in assay [7]. In addition, the results for the composite z-score in assay [8], in assay [9] and in assay [10] were 0.0777, 0.0637 and 0.0914, respectively. The z-score in assay [4] is 0.0883 (inactive).

Take `CCOC(=O)C[C@H]1[C@H](OC(=O)Cc2ccc3c(c2)OCO3)[C@@H](NC(=O)c2ccc3ccccc3n2)c2cc(OCCCO)ccc2N1C(=O)c1ccc2ccccc2n1`: the composite z-score in [1] is 0.138; in [2] it was 0.0134; in assay [3], -0.0731; in assay [5] it was 0.813; in assay [6], 0.495; in assay [7] it was 0.267. In addition, the composite z-score in assay [8] was 0.492; in assay [9] it was 0.483; in assay [10] it was 0.265. For the same compound, the z-score in [4] is -1.63 (inactive).

With `O[C@@H](Cc1ccccc1)[C@@H](/C=C/C1CC1)N(CC#Cc1ccccc1)Cc1ccccc1Br`, the composite z-score in assay [1] was -0.0214; in [2], -0.107; in [3], 1.38; in assay [5] it was -1.36; in [6], -0.689; in assay [7], -1.29. In addition, the composite z-score is -1.62 in assay [8], -1.88 in [9] and 0.171 in assay [10]. The z-score in [4] was -1.39 (inactive).

As for `CCCN1C(=O)[C@@]2(Cc3ccccc31)N=C(c1ccc(OCCCO)cc1)O[C@H]2c1ccccc1`, the composite z-score is 1.48 in assay [1]; 0.402 in [2]; 0.949 in assay [3]; 0.988 in assay [5]; 1.23 in assay [6]; -0.286 in assay [7]. Moreover, the composite z-score worked out at 0.191 in assay [8], 0.335 in assay [9] and 0.873 in assay [10]. Besides, in [4], the z-score is -1.46 (inactive).

Turning to `CCOc1cc(C(O)C2C=CC3C(=O)NC(=O)C3N2Nc2ccc(Cl)cc2Cl)ccc1O` (stereo not given), the composite z-score in assay [1] was -0.402; in [2], 0.737; in assay [3], 0.942; in [5] it was -0.251; in assay [6], -0.848; in assay [7] it was -0.238. The composite z-score is -0.859 in assay [8], -0.765 in assay [9] and 1.37 in [10]. Besides, the z-score in assay [4] was 1.22 (inactive).

Turning to `[N-]=[N+]=NCc1ccccc1[C@H]1OC(c2ccc(OCCCO)cc2)=N[C@@]1(Cc1ccccc1N=[N+]=[N-])C(=O)NCC(O)CO` (stereo not given in full), the composite z-score in assay [1] is 1.12; in [2] it was 0.33; in assay [3] it was 0.873; in assay [5], 0.903; in assay [6], 1.13; in [7], -0.186. In addition, the composite z-score in assay [8] is 0.681; in assay [9] it was -0.308; in assay [10] it was 0.317. Besides, the z-score in assay [4] is 0.451 (inactive).
